From ChEMBL document CHEMBL3988442, “University of Dundee, Small-Polar-MMV Screening Library” (2021)
For some of these results: Potency and affinity values are given separately.

How the values were obtained:
Parameters in all cases: scale not given: direction of the effect not stated beside the values
[1] = target: Protein translocase subunit SecA (Escherichia coli (strain K12)) (UniProt P10408); assay: Assay to Identify E. coli SecA ATPase Inhibitors; type: functional; conditions: 30 µM
[2] = target: T1, Ubiquitin-activating enzyme e1, putative (Leishmania donovani (strain BPK282A1)) (UniProt E9BSI1); assay: Leishmania donovani Ubiquitin Activating Enzyme (LdE1); type: functional; conditions: 30 µM
T1 sequence (whole entry): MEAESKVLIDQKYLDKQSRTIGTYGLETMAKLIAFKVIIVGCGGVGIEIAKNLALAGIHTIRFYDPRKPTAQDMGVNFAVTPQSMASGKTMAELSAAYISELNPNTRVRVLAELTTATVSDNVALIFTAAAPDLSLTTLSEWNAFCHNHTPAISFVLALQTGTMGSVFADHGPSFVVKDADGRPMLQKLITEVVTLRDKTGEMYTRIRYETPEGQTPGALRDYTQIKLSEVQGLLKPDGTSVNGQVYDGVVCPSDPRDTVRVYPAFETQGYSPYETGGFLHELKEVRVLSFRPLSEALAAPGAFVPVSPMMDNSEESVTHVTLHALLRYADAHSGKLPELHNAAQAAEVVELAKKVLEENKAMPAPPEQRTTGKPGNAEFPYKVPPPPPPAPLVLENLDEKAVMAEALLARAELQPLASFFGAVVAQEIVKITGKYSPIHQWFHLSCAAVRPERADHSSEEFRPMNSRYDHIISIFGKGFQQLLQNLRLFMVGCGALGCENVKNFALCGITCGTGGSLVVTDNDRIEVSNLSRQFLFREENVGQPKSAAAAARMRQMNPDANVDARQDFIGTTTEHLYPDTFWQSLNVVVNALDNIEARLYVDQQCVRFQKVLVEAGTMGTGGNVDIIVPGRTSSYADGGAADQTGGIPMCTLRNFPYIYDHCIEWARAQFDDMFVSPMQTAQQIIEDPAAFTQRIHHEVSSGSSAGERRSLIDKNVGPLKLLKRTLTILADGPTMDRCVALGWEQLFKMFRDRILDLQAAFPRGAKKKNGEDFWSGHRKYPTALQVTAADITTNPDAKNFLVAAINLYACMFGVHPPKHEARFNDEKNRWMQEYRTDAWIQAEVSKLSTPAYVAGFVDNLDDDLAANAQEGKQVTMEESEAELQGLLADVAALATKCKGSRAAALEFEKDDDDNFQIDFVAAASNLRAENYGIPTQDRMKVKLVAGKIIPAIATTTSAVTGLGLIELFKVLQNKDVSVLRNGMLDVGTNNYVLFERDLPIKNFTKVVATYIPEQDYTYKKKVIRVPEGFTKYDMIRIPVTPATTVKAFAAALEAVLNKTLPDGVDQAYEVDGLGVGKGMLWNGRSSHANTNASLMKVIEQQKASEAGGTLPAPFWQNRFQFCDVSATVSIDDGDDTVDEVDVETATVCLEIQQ

[3] = target: AMP-activated protein kinase, AMPK (Homo sapiens) (UniProt P54646+O43741+P54619+Q9UGJ0+Q9Y478+Q13131+Q9UGI9); assay: AMP-dependent Kinase enzyme assay. An in vitro enzyme assay that detects ADP turnover that is directly proportional to AMPK activity. This uses naive AMPK that is activated during the assay with MK-8722; type: functional; conditions: 30 µM
[4] = target: Sialic acid-binding Ig-like lectin 9 (Homo sapiens) (UniProt Q9Y336); assay: Hs-Siglec9 ALPHAscreen SOP 20170721; conditions: 10 µM
Trypanosoma cruzi = assay: Trypanosoma cruzi phosphomannomutase and mannose-1-phosphate guanylyltransferase assay; type: functional; conditions: 10 µM
[5] = target: T2, Arginase-2, mitochondrial (Homo sapiens) (UniProt P78540); assay: in vitro enzyme assay to detect the production of urea directly proportional to the activity of Arginase II; type: functional; conditions: 33.3 µM; further: in the data most compounds retested in dose-response had high values
T2 sequence (whole entry): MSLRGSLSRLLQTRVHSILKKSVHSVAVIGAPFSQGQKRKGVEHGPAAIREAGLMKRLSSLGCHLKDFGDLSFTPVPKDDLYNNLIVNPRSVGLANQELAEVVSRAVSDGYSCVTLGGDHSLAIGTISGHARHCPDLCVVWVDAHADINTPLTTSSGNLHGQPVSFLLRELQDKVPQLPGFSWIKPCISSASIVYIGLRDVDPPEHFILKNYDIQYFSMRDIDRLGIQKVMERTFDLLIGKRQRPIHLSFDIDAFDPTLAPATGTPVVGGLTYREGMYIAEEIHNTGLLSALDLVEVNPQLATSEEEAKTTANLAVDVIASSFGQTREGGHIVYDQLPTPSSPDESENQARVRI

[6] = target: T3, Proteasome subunit beta (Trypanosoma cruzi) (UniProt O96673); assay: Trypanosoma cruzi proteasome chymotrypsin-like activity (TcProtChymo) assay.; further: in the data most compounds retested in dose-response had high values; type: functional; conditions: 9.37 µM
T3 sequence (whole entry): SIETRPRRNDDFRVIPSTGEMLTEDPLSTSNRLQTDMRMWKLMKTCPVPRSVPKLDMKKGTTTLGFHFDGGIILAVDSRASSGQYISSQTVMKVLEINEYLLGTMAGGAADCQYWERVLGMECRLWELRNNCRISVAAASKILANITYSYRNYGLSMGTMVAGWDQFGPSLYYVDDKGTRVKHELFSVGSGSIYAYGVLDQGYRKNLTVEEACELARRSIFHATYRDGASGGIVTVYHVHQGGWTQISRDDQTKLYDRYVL

Homo sapiens = species on record: Homo sapiens; assay: To identify inhibition of the IFN signalling (Jak-Stat) pathway via expression of an eGFP reporter gene under the control of an IFN-stimulated response element (ISRE) containing MxA promoter.; type: functional; conditions: 30 µM
[7] = target: T4, Tyrosyl-tRNA synthetase, putative (Trypanosoma cruzi (strain CL Brener)) (UniProt Q4DSP6); assay: Trypanosoma cruzi tyrosyl tRNA synthetase (TcYRS) _High Tyrosine SOP; type: functional; conditions: 30 µM; further: in the data most compounds retested in dose-response had high values
T4 sequence (whole entry): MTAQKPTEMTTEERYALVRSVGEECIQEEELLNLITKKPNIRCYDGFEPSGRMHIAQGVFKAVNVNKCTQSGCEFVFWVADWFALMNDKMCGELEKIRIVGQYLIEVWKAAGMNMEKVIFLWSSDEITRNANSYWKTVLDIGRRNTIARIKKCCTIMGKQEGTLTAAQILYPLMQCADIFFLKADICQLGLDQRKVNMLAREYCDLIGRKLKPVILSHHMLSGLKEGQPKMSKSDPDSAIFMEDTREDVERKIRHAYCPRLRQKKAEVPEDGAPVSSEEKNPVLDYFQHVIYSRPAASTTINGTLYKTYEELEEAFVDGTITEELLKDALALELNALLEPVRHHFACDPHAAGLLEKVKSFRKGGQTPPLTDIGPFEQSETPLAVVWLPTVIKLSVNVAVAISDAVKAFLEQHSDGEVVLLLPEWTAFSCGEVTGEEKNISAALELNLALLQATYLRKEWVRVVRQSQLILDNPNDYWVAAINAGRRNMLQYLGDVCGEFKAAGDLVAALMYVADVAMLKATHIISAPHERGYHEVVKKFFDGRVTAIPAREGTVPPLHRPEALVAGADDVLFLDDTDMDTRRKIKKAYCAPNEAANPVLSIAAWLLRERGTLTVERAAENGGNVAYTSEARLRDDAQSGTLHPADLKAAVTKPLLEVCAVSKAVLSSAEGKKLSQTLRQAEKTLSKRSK

[8] = target: T4, Tyrosyl-tRNA synthetase, putative (Trypanosoma cruzi (strain CL Brener)); assay: Trypanosoma cruzi tyrosyl tRNA synthetase (TcYRS) SOP; type: functional; conditions: 30 µM
[9] = target: Chromo domain-containing protein 1 (Saccharomyces cerevisiae (strain ATCC 204508 / S288c) (Baker's yeast)) (UniProt P32657); assay: ScCHD-1 Enzyme Inhibition Assay; type: functional; conditions: 30 µM; further: in the data most compounds retested in dose-response had high values
Chromo domain-containing protein 1 (Saccharomyces cerevisiae (strain ATCC 204508 / S288c) (Baker's yeast)), sequence (P32657 whole entry, the tested form may be a part): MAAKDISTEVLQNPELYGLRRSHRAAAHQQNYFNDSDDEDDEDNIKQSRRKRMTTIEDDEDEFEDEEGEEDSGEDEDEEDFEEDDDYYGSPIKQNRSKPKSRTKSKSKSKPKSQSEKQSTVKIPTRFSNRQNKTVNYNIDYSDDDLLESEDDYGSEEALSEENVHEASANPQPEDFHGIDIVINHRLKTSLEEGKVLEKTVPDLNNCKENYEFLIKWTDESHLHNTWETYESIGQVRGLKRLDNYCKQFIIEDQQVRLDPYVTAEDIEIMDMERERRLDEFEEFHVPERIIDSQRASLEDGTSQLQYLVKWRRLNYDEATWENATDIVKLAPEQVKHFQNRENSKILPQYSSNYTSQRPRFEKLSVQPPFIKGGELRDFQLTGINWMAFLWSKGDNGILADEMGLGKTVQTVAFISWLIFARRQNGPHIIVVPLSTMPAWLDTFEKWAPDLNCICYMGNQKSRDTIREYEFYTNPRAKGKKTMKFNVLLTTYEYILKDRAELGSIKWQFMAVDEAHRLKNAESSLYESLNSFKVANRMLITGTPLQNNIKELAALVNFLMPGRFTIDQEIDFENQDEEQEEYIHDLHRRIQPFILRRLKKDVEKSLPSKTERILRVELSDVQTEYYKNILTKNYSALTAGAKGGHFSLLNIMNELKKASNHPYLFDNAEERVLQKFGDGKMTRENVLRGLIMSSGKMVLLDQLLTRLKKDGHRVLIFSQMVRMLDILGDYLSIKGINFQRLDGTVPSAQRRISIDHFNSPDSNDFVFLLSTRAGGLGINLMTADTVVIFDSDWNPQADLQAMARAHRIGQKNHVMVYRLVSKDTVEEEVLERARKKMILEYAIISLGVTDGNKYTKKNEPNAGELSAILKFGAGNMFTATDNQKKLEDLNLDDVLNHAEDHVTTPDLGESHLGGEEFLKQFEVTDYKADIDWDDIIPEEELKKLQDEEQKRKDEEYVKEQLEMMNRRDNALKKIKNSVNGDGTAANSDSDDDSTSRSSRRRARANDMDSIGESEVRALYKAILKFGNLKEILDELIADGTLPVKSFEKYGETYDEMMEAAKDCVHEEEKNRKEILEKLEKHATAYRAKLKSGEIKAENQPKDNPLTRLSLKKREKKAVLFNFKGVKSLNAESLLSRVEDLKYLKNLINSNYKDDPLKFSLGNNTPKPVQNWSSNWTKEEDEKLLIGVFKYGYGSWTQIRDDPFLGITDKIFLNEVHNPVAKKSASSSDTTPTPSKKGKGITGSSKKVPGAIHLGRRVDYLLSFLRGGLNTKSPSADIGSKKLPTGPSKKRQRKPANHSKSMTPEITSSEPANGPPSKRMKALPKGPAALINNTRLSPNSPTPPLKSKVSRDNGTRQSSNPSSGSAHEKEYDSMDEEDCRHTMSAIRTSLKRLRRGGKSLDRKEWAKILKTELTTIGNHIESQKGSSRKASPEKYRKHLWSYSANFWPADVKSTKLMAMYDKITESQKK

Protein translocase subunit SecA (Escherichia coli (strain K12)), sequence (P10408 whole entry): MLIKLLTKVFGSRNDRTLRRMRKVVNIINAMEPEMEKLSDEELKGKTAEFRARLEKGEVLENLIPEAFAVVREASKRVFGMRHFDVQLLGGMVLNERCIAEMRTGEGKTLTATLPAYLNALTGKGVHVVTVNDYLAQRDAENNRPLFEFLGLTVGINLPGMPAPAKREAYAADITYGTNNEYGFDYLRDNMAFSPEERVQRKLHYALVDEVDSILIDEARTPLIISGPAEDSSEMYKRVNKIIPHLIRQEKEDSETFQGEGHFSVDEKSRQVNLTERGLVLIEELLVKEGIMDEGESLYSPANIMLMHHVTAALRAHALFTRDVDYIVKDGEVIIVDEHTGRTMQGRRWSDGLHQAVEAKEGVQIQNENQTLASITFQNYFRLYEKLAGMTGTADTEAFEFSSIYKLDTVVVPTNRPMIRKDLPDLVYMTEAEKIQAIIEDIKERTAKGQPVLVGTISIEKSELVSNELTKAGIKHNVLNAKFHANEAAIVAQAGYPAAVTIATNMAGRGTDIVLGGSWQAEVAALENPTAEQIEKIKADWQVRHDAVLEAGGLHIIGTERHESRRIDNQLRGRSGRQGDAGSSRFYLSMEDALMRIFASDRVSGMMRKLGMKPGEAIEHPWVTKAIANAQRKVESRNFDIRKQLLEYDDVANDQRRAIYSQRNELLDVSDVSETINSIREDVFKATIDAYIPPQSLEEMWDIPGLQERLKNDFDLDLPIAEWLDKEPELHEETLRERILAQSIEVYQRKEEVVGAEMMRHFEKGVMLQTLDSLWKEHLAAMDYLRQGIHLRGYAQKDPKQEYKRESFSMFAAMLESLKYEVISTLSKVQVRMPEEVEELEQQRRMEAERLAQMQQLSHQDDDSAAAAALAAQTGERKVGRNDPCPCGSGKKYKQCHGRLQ
Sialic acid-binding Ig-like lectin 9 (Homo sapiens), sequence (Q9Y336 whole entry): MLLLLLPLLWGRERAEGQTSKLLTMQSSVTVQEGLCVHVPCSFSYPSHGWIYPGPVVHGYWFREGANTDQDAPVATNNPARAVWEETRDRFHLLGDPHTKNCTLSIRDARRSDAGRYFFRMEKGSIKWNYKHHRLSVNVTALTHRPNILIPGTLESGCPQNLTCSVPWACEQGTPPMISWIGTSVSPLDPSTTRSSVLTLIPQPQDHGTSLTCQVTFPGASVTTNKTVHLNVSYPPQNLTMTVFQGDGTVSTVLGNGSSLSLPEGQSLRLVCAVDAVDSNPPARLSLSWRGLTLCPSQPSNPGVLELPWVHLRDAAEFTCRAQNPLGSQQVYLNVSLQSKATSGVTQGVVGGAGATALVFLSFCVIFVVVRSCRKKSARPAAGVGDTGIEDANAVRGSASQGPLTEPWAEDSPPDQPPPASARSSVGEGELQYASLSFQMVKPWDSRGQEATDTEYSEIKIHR

SMILES | Percent Effect [1] | Percent Effect [2] | Percent Effect [3] | Percent Effect [4] | Percent Effect (Trypanosoma cruzi) | Percent Effect [5] | Percent Effect [6] | Percent Effect (Homo sapiens) | Percent Effect [7] | Percent Effect [8] | Percent Effect [9]
CC(=O)Nc1nc(C(=O)NCc2ccc(N3CCCCCC3)nc2)cs1 | -1.32% | 24.1% | 5.19% | -5.11% | -1.13% | -4.09% | 20.6% | 29.2% | 4.17% | 22.8% | -18.9%
O=C(c1ccc(Cl)o1)N1CCCC(c2cc(C(F)(F)F)[nH]n2)C1 (stereo not given) | -4.11% | 7.89% | 8.92% | -5.86% | -4.95% | -0.719% | 2.45% | 29.4% | 3.45% | 3.7% | -2.91%
Cc1ccc(CN2CC(C(=O)Nc3ccccc3)C3(CCOCC3)C2)s1 (stereo not given) | -2.15% | 8% | -1.41% | 0.774% | -0.579% | -44.3% | 11.4% | -5.53% | 3.12% | 25% | -6.22%
Cc1cc(CN(C)C(=O)C2CCS(=O)(=O)C2)no1 (stereo not given) | 0.281% | 18.2% | -1.29% | -9.12% | 4.21% | 2.74% | 14% | 31.4% | 5.71% | 21.2% | -8.16%
CCC(C)(NCC(=O)N(c1ccccc1)C(C)C)c1nc(C)cs1 (stereo not given) | 1.71% | 8.11% | -12.9% | 3.16% | 1.27% | 7.2% | 7.3% | -1.37% | 4.3% | 13.6% | -8.52%
Cc1cnn(CCNCc2ccccc2Oc2cccnc2)c1 | -0.645% | 11.4% | -5.35% | -0.251% | -5.03% | -9.25% | 23.3% | 6.29% | 8.33% | 7.59% | -26%
N#CCSCCCN1CCCN(C(=O)c2ccccc2)CC1 | -1.53% | -5.48% | 0.11% | 1.74% | -4.17% | 3.19% | 1.63% | 14.4% | 1.04% | 3.7% | 6.49%
CC(C)(C)c1ccc(C2(C(=O)NCCS(N)(=O)=O)CC2)cc1 | -3.83% | 10.4% | 1.16% | 8.65% | 3.25% | -422% | 8.98% | 10.7% | 3.23% | 11.1% | -4.35%
COc1c(C2CCCN2C(=O)c2ccc(Cl)o2)c(C)nn1C (stereo not given) | -5.93% | 13.5% | -4.28% | 21.4% | 2.93% | 4.17% | 10.6% | -2.68% | 5.94% | 18.3% | -0.337%
Cn1ncc2c1CCCC2NCc1ccc(Cl)s1 (stereo not given) | -4.36% | 13% | -34.6% | -13.6% | -1.08% | 2.74% | 12.2% | 9.39% | 6.67% | 11.8% | -19.4%
Cc1cc(C)n(CC2CCCN2C(=O)c2c[nH]c3ncccc23)n1 (stereo not given) | -3.09% | -2.7% | 10.7% | 5.96% | -4.18% | 4.99% | -3.05% | 24.1% | -0.99% | -6.1% | 12.6%
COC(=O)c1ccc(C2CC(=O)Oc3cc(C)[nH]c(=O)c32)cc1 (stereo not given) | -1.55% | 6.67% | -1.14% | 0.386% | 4.71% | -2.99% | 7.58% | -1.51% | 6.35% | 5.13% | -3.36%
Cc1cn(CC(=O)NC2CCN(C(=O)C3CC3)CC2)c2ccccc12 | -5.47% | 2.7% | -7.57% | 10.7% | 7.72% | 0.744% | 4.55% | 9.22% | 3.23% | 11.1% | -3.71%
COC(=O)c1cc(C(=O)N2CCCCCC2)n(-c2ccccc2)n1 | -5.27% | 2.63% | 0.404% | 4.54% | -5.08% | 1.92% | -3.51% | 18.4% | 2.45% | 9.76% | -1.11%
CC1CN(Cc2noc(C3CC3)n2)CCN1Cc1nccn1C (stereo not given) | -5.15% | 2.53% | -12.8% | 3.3% | 5.19% | -2.66% | 1.72% | 8.77% | 6.4% | 11.4% | -1.35%
CCOCC(O)CN1CCN(C(=O)CC(C)C)CC1 (stereo not given) | -3.57% | 16.2% | -2.25% | 3.53% | -4.62% | 0.401% | 7.39% | 12.1% | 2.46% | 11.1% | -7.14%
COCCO[C@H]1CCN(Cc2cccs2)[C@H]1Cc1cccnc1 | -3.38% | 0% | -12.3% | 20.5% | 6.35% | -1.24% | 11.6% | 0.814% | 3.23% | 6.17% | -1.24%
COc1ccccc1N1CCC(CNCc2cccc(C#N)c2)C1 (stereo not given) | -2.81% | 8.11% | 9.38% | -7.09% | 3.11% | -8.82% | 17.3% | -10.4% | 13.3% | 18.5% | 10.3%
CC(C)c1nnc2n1CC(CNCc1ccncc1)CC2 (stereo not given) | -1.84% | 4.17% | -5.62% | -8.26% | -3.21% | 2.21% | 17% | -9.1% | 3.16% | -2.56% | -2.53%
CC(Cn1cncn1)NCc1nncn1C1CCCCC1 (stereo not given) | -0.337% | 6.94% | -10.2% | 13.3% | 0.0972% | 12.4% | 14.4% | -15.2% | 8.42% | 15.4% | -5.04%
